The record followed here is PubChem BioAssay.

The test system of assay [1] is Wnt5a (protein binding on small-molecule microarray). In words: small molecules binding Wnt5a protein – biophysical, small-molecule microarray, 635/667 nm fluorescence, primary screen (AID 1142).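 Also: fluorescence read at 667 nm with signal to noise per printed feature.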 To be noted: 635 nm fluorescence, higher = more signal.
Assay [2] can be described thus: ATP-based viability of Huh7 replicon cells – cell-based, CellTiter-Glo luminescence, basal, 48 h, cytotoxicity control for HCV replication inhibitor project, primary screen (AID 1143).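 Also: Huh7 hepatoma cells carrying a hepatitis C replication reporter with no stimulus; test concentration not given here.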 To be noted: higher = more signal, called active from +8 up or from −8 down. Background: In antiviral work, replicon cells carry a viral genome segment that copies itself.
The nature of assay [3]: Pseudomonas biofilm growth suppression – PAO1 strain, BacTiter-Glo luminescence, LB-PBS, primary screen (AID 1144). Conditions: P. aeruginosa PAO1 biofilm, 12 h, higher = more signal.
Assay [4] in a line: basal CRE-LacZ reporter activity in PC12 – cell-based, unstimulated, primary screen (AID 1145). Conditions: no forskolin, luminescence, 4.5 h, higher = more signal, called active from +8 up or from −8 down.
Assay [5] can be described thus: forskolin-driven CRE-LacZ activity in PC12 – cell-based, CRE-LacZ reporter, forskolin-stimulated, primary screen (AID 1146).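 Also: PC12 cells with 6xCRE LacZ reporter stimulated by forskolin 10 µM; beta-galactosidase reporter signal reflecting CREB driven transcription.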 To be noted: luminescence, 4.5 h, higher = more signal, called active from +8 up or from −8 down.
Assay [6] deals with Streptavidin (Streptomyces avidinii) (UniProt P22629). In words: compounds binding control protein streptavidin – biophysical, small-molecule microarray, 635/667 nm fluorescence, artefact control for SMM compound annotation, primary screen (AID 1147).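 Also: signal reflects streptavidin binding to arrayed compounds as a control protein.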 To be noted: higher = more signal.
Streptavidin (Streptomyces avidinii), sequence (P22629 whole entry, looked up): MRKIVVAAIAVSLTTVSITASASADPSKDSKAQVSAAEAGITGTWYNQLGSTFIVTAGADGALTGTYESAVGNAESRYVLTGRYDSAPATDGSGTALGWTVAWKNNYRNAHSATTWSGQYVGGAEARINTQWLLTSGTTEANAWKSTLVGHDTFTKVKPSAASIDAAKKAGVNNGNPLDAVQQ
Assay [7] can be described thus: probe aInhba binding on compound microarray – biochemical, small-molecule microarray, 635/667 nm fluorescence, primary screen (AID 1148).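 Also: score merges 667nm spot fluorescence with signal-to-noise for antibody binding to printed compounds.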 To be noted: higher = more signal.
Assay [8] has as its target Torsin-1A (Homo sapiens) (UniProt O14656). Put plainly: TOR1A wild-type binding on microarray – cell lysate, small-molecule microarray, lysate, 635/667 nm, primary screen (AID 1149). Conditions: COS7 hTOR1A-WT lysate, 635 nm fluorescence, higher = more signal.
Assay [9] shares this target. In words: torsin A mutant lysate binding on microarrays – cell lysate, small-molecule microarray, COS7 lysate, 635/667 nm fluorescence, primary screen (AID 1150).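 Also: score pools 667 nm emission and signal to noise measuring lysate protein binding.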 To be noted: COS7 hTOR1A mutant lysate, 635 nm fluorescence, higher = more signal.
Assay [10] has as its system Sonic hedgehog protein (Shh). In words: Sonic hedgehog microarray binding compounds – biochemical, small-molecule microarray, 635/667 nm fluorescence, primary screen (AID 1151).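 Also: Shh protein binding to compounds spotted on small-molecule microarray slides; score combines spot fluorescence intensity with signal-to-noise across triplicate slides.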 Conditions: 635 nm fluorescence, higher = more signal.
Assay [11] in a line: optical density shifts of acrAB sulA E. coli – strain DRC41, OD650, 48 h, E. coli filamentation inducer project, primary screen (AID 1152).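 Also: E. coli MC1000 strain DRC41 lacking acrAB efflux pump and sulA.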 To be noted: higher = more signal, called active from +8 up or from −8 down.
A short description of assay [12]: probe aLefty1 binding on compound microarray – biochemical, small-molecule microarray, 635/667 nm fluorescence, primary screen (AID 1153).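 Also: score merges spot fluorescence with signal-to-noise ratio from the scanned slide images.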 To be noted: higher = more signal.
Assay [13] can be described thus: plasmodial surface anion channel blockers, osmotic lysis – cell-based, P. falciparum Indochina, OD700, 1 h, primary screen (AID 1154). Conditions: P. falciparum Indochina infected RBC osmotic lysis, higher = more signal, called active from +8 up or from −8 down.
Assay [14] can be described thus: plasmodial surface anion channel blockers, osmotic lysis – cell-based, P. falciparum Indochina, OD700, 2 h, primary screen (AID 1155).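 Also: lysis reports solute entry through the parasite surface anion channel PSAC.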 To be noted: P. falciparum Indochina infected erythrocytes, higher = more signal, called active from +8 up or from −8 down.
Assay [15] is described as follows: changes in parasitized red cell lysis, either direction – P. falciparum Indochina, OD700, 3 h, PSAC antagonist project, primary screen (AID 1156). Conditions: P. falciparum-infected erythrocytes, osmotic lysis, higher = more signal, called active from +8 up or from −8 down.
Assay [16] in a line: plasmodial surface anion channel blockers, osmotic lysis – cell-based, P. falciparum Indochina, OD700, 18 h, primary screen (AID 1157). Conditions: P. falciparum Indochina infected erythrocytes, osmotic lysis OD700, 18 h; higher = more signal, called active from +8 up or from −8 down.
Assay [17] is described as follows: S6 kinase pathway phospho-S6 level changes – cell-based, A549, cytoblot, luminescence, serum-stimulated, primary screen (AID 1158).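 Also: serum-stimulated A549 lung adenocarcinoma cells; signal is phosphorylated S6 detected by cytoblot immunostaining with HRP secondary.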 Conditions: 5 h, higher = more signal.
Assay [18] concerns the target NADPH oxidase 2 (Homo sapiens) (UniProt P04839). Put plainly: compounds shifting NOX2 Amplex Red fluorescence – cell-based, HEK293-NOX2, PMA-stimulated, NOX inhibitor project, primary screen (AID 1159). Also: test concentration not given here. To be noted: 45 min, higher = more signal, called active from +8 up or from −8 down.
Assay [19] deals with NADPH oxidase 4 (Homo sapiens) (UniProt Q9NPH5). Put plainly: compounds shifting NOX4 Amplex Red fluorescence – cell-based, HEK293-NOX4, tetracycline-induced, NOX inhibitor project, primary screen (AID 1160). Conditions: HEK293-NOX4, Amplex Red H2O2 fluorescence, 45 min; higher = more signal, called active from +8 up or from −8 down.
NADPH oxidase 4 (Homo sapiens), sequence (Q9NPH5 whole entry, looked up): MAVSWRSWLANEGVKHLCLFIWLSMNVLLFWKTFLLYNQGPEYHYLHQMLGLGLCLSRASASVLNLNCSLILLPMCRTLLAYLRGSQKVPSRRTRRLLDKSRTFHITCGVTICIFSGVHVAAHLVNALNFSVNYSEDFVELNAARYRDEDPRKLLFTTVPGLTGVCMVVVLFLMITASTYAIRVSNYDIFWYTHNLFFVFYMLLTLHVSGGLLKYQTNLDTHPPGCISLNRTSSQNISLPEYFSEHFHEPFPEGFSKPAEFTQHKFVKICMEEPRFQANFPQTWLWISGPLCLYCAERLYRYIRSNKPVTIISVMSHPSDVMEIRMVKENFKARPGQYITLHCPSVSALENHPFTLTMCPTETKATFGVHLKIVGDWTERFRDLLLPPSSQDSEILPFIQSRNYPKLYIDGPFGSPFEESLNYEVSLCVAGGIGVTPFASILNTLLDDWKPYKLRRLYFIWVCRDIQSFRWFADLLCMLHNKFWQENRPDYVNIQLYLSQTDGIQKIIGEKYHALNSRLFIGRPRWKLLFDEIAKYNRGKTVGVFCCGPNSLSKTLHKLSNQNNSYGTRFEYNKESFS
In assay [20] the target is NADPH oxidase 5 (Homo sapiens) (UniProt Q96PH1). Put plainly: compounds shifting NOX5 Amplex Red fluorescence – cell-based, HEK293-NOX5, NOX inhibitor project, primary screen (AID 1161). To be noted: HEK293-NOX5, ionomycin, 45 min, higher = more signal.
NADPH oxidase 5 (Homo sapiens), sequence (Q96PH1 whole entry, looked up): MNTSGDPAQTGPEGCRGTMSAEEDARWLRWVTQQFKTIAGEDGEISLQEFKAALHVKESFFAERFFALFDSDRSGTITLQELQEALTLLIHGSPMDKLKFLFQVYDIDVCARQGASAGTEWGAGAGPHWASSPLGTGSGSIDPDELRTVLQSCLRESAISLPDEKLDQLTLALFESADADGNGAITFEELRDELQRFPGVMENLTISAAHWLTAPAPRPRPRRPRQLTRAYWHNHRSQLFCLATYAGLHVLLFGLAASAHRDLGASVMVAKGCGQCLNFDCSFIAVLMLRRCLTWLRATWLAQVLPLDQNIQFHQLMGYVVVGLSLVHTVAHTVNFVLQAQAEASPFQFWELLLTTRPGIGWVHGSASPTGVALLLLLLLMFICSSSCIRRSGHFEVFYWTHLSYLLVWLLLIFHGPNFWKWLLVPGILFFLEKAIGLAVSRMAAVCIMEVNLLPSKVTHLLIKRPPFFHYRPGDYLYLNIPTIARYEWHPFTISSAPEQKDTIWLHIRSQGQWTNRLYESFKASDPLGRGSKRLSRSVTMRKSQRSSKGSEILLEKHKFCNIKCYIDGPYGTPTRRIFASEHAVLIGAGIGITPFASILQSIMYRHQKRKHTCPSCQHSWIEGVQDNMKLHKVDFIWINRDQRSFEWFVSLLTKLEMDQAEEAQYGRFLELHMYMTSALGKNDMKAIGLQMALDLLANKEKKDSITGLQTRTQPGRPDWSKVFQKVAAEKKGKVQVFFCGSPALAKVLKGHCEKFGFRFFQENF

Calls of active or inactive are those of the source. Unless noted, no rule for the calls is given here.

NADPH oxidase 2 (Homo sapiens), sequence (P04839 whole entry, looked up): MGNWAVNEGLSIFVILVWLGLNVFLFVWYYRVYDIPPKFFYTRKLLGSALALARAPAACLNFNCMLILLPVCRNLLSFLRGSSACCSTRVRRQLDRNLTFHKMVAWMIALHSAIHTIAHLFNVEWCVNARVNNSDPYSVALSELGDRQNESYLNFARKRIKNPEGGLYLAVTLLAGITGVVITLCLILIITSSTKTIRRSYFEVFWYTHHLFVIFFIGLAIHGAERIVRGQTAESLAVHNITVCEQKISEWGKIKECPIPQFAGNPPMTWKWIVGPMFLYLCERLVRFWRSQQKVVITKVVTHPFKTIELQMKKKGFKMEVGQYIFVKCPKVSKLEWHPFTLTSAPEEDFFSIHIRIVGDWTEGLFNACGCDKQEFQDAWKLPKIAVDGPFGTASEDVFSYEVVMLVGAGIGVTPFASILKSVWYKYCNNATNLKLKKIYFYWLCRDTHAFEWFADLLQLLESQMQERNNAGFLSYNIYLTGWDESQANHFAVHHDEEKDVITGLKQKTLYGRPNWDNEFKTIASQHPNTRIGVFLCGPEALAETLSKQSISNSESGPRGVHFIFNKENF
Torsin-1A (Homo sapiens), sequence (O14656 whole entry, looked up): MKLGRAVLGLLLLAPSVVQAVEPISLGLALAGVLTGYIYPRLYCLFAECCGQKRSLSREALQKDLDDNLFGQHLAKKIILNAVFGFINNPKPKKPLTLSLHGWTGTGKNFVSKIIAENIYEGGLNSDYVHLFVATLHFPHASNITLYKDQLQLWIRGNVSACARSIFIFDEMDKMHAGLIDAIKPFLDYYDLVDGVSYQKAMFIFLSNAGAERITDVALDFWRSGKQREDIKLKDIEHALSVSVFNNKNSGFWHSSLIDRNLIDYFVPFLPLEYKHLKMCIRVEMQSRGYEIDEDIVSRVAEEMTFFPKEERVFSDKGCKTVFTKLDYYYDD

With `CCCCCN1CC=CC23O[C@@H]4C=CCOC(=O)[C@@H]4[C@H]2C(=O)N(CCCCCCO)[C@@H]3C1=O` (stereo not given in full), the composite z-score was -0.485 in assay [1]; -0.976 in [6]; -0.15 in [7]; -1.78 with Torsin-1A (Homo sapiens) [8]; -0.966 in the assay with Torsin-1A (Homo sapiens) [9]; -0.837 in [10]. Moreover, in assay [12], the composite z-score is -0.103. In addition, the z-score in assay [2] is 0.0442 (inactive); in [3], 0.851 (inactive); in assay [4], -0.342 (inactive); in [5], 0.124 (inactive); in assay [11] it was 0.191 (inactive); in assay [13] it was 2.04 (inactive). Further, the z-score in assay [14] is -0.0969 (inactive); in [15] it was 0.748 (inactive); in assay [16], 0.187 (inactive); in assay [17], 0.0374; in assay [18] it was 1.24 (inactive); in [19], -0.482 (inactive). In addition, the z-score in assay [20] was 1.73.
For `O=C1CCCC=C1C(O)CCOCc1ccccc1` (stereo not given), the composite z-score in assay [1] was -0.0912; in assay [6], 0.787; in assay [7] it was -0.2; in the assay with Torsin-1A (Homo sapiens) [8], 0.728; with Torsin-1A (Homo sapiens) [9] it was 0.0645; in assay [10] it was 0.307. The composite z-score in assay [12] is -0.342. Besides, the z-score in [2] was 0.056 (inactive); in assay [3], 0.964 (inactive); in assay [4], 0.11 (inactive); in [5] it was 0.0483 (inactive); in [11], -1.7 (inactive); in [13] it was 0.427 (inactive). The z-score was -0.127 (inactive) in assay [14]; 0.452 (inactive) in assay [15]; -0.118 (inactive) in assay [16]; -0.235 in assay [17]; 1.18 (inactive) in [18]; 0.45 (inactive) in [19]. Moreover, the z-score in assay [20] is -0.00615.
Regarding `CCOC(=O)NN=C1C[C@@H](O)[C@@H](O)[C@@H]2[C@@H]3C(=O)N(C4CCCCC4)C(=O)[C@@H]3CC[C@@H]12`, the composite z-score is 0.133 in [1]; 0.132 in assay [6]; -0.0987 in [7]; 0.597 with Torsin-1A (Homo sapiens) [8]; 0.726 in the assay with Torsin-1A (Homo sapiens) [9]; 0.0717 in assay [10]. In addition, the composite z-score in assay [12] is -0.147. Besides, the z-score in assay [2] was 0.392 (inactive); in assay [3] it was 0.471 (inactive); in assay [4] it was 0.16 (inactive); in assay [5] it was 0.366 (inactive); in assay [11] it was -0.0671 (inactive); in assay [13] it was 1.61 (inactive). The z-score is 0.0554 (inactive) in assay [14]; -1.02 (inactive) in [15]; -0.039 (inactive) in [16]; 0.492 in assay [17]; -0.000129 (inactive) in [18]; 0.328 (inactive) in [19]. The z-score in assay [20] was -0.121.
`O=C(NN=C1C[C@@H](O)[C@@H](O)[C@@H]2[C@@H]3C(=O)N(c4cccc(Oc5ccccc5)c4)C(=O)[C@@H]3CC[C@@H]12)OCc1ccccc1`: the composite z-score in [1] is -0.0255; in assay [6], 0.504; in assay [7], -0.183; with Torsin-1A (Homo sapiens) [8], 0.212; in the assay with Torsin-1A (Homo sapiens) [9], 0.31; in assay [10] it was -0.376. In assay [12], this compound gave a composite z-score of 0.101. The z-score was -0.033 (inactive) in [2]; -0.0198 (inactive) in assay [3]; 1.6 (inactive) in assay [4]; -0.227 (inactive) in assay [5]; -0.385 (inactive) in assay [11]; 2.57 (inactive) in [13]. For the same compound, the z-score in [14] is 0.237 (inactive); in assay [15], 1.09 (inactive); in [16], 0.0572 (inactive); in assay [17], -0.818; in assay [18] it was 1.05 (inactive); in [19], -2.06 (inactive). In addition, in assay [20], the z-score came out at 0.134.
